This is a sample that favours compounds with a hit; in the whole collection about 7.3% have one here.
KinaseGlo FLuc: counter-screen: inhibitors of Kinase-Glo firefly luciferase | Q27757 | Potency, µM (titrated, usually from 38.3 µM), most hits filed as inhibitors | Kinase-Glo luciferase, ATP luminescence, 8 min | actives 0.28% (n = 200,000); also: nearly all actives have a fitted effect of over 60% in size
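Light output from Kinase-Glo luciferase with luciferin and 10 uM ATP in 50 mM imidazole pH 7.2, KCl, MgCl2, Tween 20, BSA; compound pin-delivered, 8-min ambient incubation, then luminescence read.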
NPC1 prom act: activators of NPC1 promoter. Huh7 NPC1 promoter luciferase reporter, 24 h. Potency, µM (series often up to 9.22 µM), usual class: activators. actives 2.4% (n = 320,000); also: nearly all actives have a fitted effect of over 60% in size
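Luminescence read-out of NPC1 promoter-driven luciferase in stably transfected Huh7 cells; compounds delivered in DMSO and left 24 h at 37C, 5% CO2, qHTS titration format.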
SMN2 splice up: enhancers of SMN2 splice variant expression. HEK293 SMN2-luciferase splicing reporter, luminescence, 30-36 h. Potency, µM (series often up to 46.1 µM), usual class: activators. actives 2.8% (n = 210,000); also: nearly all actives have a fitted effect of over 55% in size
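HEK293 cells carry an SMN2 […]–luciferase reporter in which exon 7 inclusion puts luciferase in frame. Cells were plated 10-12 h before compound addition, then incubated 30-36 h at 37C. ONE-Glo luminescence was read; sodium butyrate at 4.5 mM final served as control.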
Rab9 promoter act: activators of Rab9 promoter; Huh7 Rab9 promoter-luciferase reporter, luminescence, 24 h; Potency, µM (series often up to 9.22 µM), most hits filed as activators; actives 2.8% (n = 320,000); AID 485297; also: nearly all actives have a fitted effect of over 60% in size
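Quantitative HTS format; Huh7 Rab9-luciferase reporter cells (1500/well) receive compound 2 h post-plating, incubate 24 h at 37 °C, then get luciferase reagent for 10 min before luminescence reading.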
FLuc modulator: firefly luciferase modulation, counter-screen for miR-21 project; purified FLuc, Km substrates, luminescence inhibition; Potency, µM (doses to about 57.5 µM), most hits filed as inhibitors; actives 6.9% (n = 360,000); AID 588342; also: nearly all actives have a fitted effect of over 55% in size
Target sequence (P08659 whole entry, looked up): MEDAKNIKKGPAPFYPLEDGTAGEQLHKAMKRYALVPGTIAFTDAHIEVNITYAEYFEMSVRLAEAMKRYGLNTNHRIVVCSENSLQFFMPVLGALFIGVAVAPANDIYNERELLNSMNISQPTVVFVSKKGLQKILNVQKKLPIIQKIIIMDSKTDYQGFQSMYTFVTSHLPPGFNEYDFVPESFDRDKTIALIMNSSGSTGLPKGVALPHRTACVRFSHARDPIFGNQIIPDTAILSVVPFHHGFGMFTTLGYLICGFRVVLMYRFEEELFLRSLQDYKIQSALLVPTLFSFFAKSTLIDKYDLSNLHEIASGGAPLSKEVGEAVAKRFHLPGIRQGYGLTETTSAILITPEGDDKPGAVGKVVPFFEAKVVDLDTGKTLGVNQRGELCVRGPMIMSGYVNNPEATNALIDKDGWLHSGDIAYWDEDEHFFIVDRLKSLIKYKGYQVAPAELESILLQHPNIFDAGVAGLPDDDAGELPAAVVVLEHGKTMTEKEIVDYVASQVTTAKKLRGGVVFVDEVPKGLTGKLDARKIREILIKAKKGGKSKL
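Purified P. pyralis luciferase, 10 nM final, with Km-level 10 uM D-luciferin and 10 uM ATP in 50 mM Tris acetate pH 7.5, 10 mM Mg acetate, 0.01% Tween-20, 0.05% BSA; 6-point qHTS titration about 60 µM downward; luminescence read.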
Of the large screens only hits and unclear results are named; the others gave an inactive call. Calls follow the shape of the dose curve; as a rule, active = well fitted curve in the direction sought with a large enough effect; inconclusive = small, poorly fitted or top-dose-only effect, or another doubt; inactive = no such curve, though single readings can be large; an effect the other way counts as inactive or inconclusive.

Cc1cccnc1Nc1nc(-c2ccc(F)cc2)cs1	NPC1 prom act 1.4µM, Rab9 promoter act 2.8µM, FLuc modulator 2.7µM (no result: KinaseGlo FLuc, SMN2 splice up)
COc1cccc([C@@H]2Oc3ccc(OC)cc3[C@H](O)[C@H]2O)c1	none (no result: NPC1 prom act, Rab9 promoter act, FLuc modulator)
CC12C=C(/C=C/CCc3ccco3)C(C)(C1)[C@H](CCc1ccco1)CC2=O (stereo partly drawn)	none (no result: NPC1 prom act, Rab9 promoter act, FLuc modulator)
Cc1cccc(NC(=O)Cn2c(/C=C/c3ccccc3)nc3ccccc32)c1	FLuc modulator 3µM (no result: KinaseGlo FLuc, SMN2 splice up)
O=C1/C(=C/c2ccccc2)[C@@H](NC2CCCCC2)c2ccccc21	none (no result: NPC1 prom act, Rab9 promoter act, FLuc modulator)
Cc1ccc(Cl)cc1N(C)C(=O)c1noc2c1CCCCC2	none (no result: KinaseGlo FLuc, NPC1 prom act, SMN2 splice up, Rab9 promoter act)
Cc1cc(C(=O)N/N=C/c2cccc3ccccc23)c(C)o1	FLuc modulator 19µM (no result: KinaseGlo FLuc, SMN2 splice up)
COC(=O)Cc1ccc(NC(=O)c2cccs2)cc1	NPC1 prom act inconclusive, SMN2 splice up 11.2µM, Rab9 promoter act 2.82µM, FLuc modulator 21.3µM
O=C1C=CC(=Nc2cccc3c(N=C4C=CC(=O)O4)cccc23)O1	none (no result: NPC1 prom act, Rab9 promoter act, FLuc modulator)
Cc1ccc(OCC(=O)Nc2ccc3c(c2)OCO3)c([N+](=O)[O-])n1	NPC1 prom act inconclusive, SMN2 splice up 20µM, Rab9 promoter act inconclusive, FLuc modulator 6.01µM
O=C(Nc1ccccn1)c1cc2ccccc2cc1O	NPC1 prom act 3.55µM, Rab9 promoter act 3.98µM, FLuc modulator 2.39µM (no result: KinaseGlo FLuc, SMN2 splice up)
CC(=O)Nc1ccc(C)cc1-c1nc2ccccc2n(Cc2cccc(Br)c2)c1=O	none (no result: KinaseGlo FLuc, NPC1 prom act, SMN2 splice up, Rab9 promoter act)
Cc1cc(=O)oc2cc(NC(=O)c3cc4ccccc4o3)ccc12	NPC1 prom act inconclusive
NC(=O)C1=CN(C2OC(COP(=O)(O)OP(=O)(O)OC[C@H]3O[C@@H](n4cnc5c(N)ncnc54)[C@H](OP(=O)(O)O)[C@@H]3O)C(O)C2O)C=CC1 (stereo partly drawn)	none (no result: KinaseGlo FLuc, SMN2 splice up, FLuc modulator)
Cc1ccc(OCc2nc3ccccc3n2CC(C)C)cc1	FLuc modulator inconclusive (no result: KinaseGlo FLuc, NPC1 prom act, Rab9 promoter act)
Cc1ccc(OCC(=O)Nc2ccc(C)c(F)c2)c([N+](=O)[O-])n1	NPC1 prom act 2.24µM, Rab9 promoter act 2µM, FLuc modulator 9.53µM (no result: KinaseGlo FLuc, SMN2 splice up)
CCOc1ccc(NS(=O)(=O)c2ccc3[nH]cc(C(=O)N(CC)CC)c(=O)c3c2)cc1	NPC1 prom act 0.45µM, SMN2 splice up 3.5µM, Rab9 promoter act 0.4µM, FLuc modulator 2.7µM
COc1ccc(N2CCN(C(=O)Cn3nnc(-c4ccc(N(C)C)cc4)n3)CC2)cc1	none
O=C(Cc1ccccc1[N+](=O)[O-])NCCC1=CCCCC1	none
O=C(N/N=C/c1ccccc1)c1sccc1OCc1ccc(F)cc1	FLuc modulator 19µM
Cc1ccc(-n2ncc3c(N(C)Cc4ccccc4)ncnc32)cc1	FLuc modulator 0.67µM (no result: KinaseGlo FLuc, NPC1 prom act, SMN2 splice up, Rab9 promoter act)
COc1cccc(CNC(=O)CN(c2ccc(C(C)C)cc2)S(=O)(=O)c2c(C)n[nH]c2C)c1	none (no result: KinaseGlo FLuc, NPC1 prom act, Rab9 promoter act)
CC(=O)c1ccc(NC(=O)Nc2cccc(Cl)c2)cc1	NPC1 prom act 1.4µM, SMN2 splice up 11µM, Rab9 promoter act 1.3µM, FLuc modulator 17µM
CC(=O)c1ccc(NC(=S)NCCc2ccc(S(N)(=O)=O)cc2)cc1	Rab9 promoter act inconclusive
Nc1nc(Cl)cc(NCCO)n1	none (no result: NPC1 prom act, Rab9 promoter act, FLuc modulator)
O=c1oc(-c2ccccc2)nc2sc3c(c12)CCC3	KinaseGlo FLuc inconclusive, SMN2 splice up inconclusive, FLuc modulator 2.4µM
Cn1cccc1/C=N/NC(=O)c1cc(-c2cccs2)nc2ccccc12	FLuc modulator 13µM
O=C(NCCC1=CCCCC1)c1ccc(CN2CCOCC2)cc1	NPC1 prom act 2.8µM, SMN2 splice up 13µM, Rab9 promoter act 1.4µM, FLuc modulator 24µM
Cc1ccc(Cl)cc1NC(=O)C1CCN(S(=O)(=O)c2cccc3nonc23)CC1	none (no result: KinaseGlo FLuc, NPC1 prom act, Rab9 promoter act)
COc1ccc(-c2ccc3ccccc3n2)cc1OC	NPC1 prom act 2.2µM, SMN2 splice up 14µM, Rab9 promoter act 2µM, FLuc modulator 11µM
NC(=O)COc1ccc2cc(-c3ccccc3)c(=O)oc2c1	FLuc modulator inconclusive (no result: KinaseGlo FLuc, SMN2 splice up)
COc1ccc(-c2cc(C(=O)c3c(N)n(C)c(=O)n(C)c3=O)c3ccccc3n2)cc1OC	FLuc modulator 9.5µM (no result: SMN2 splice up)
Cc1ccc(NC(=O)C2CCN(C(=O)c3cnn(-c4ccccc4)c3-n3cccc3)CC2)cc1	none (no result: KinaseGlo FLuc, NPC1 prom act, Rab9 promoter act)
CCCN1C(=O)/C(=C2\SC(N3CCCCC3)=NC2=O)c2ccccc21	NPC1 prom act 1.26µM, Rab9 promoter act 2.82µM, FLuc modulator 2.13µM
